Pf growth 96h: P. falciparum growth inhibition at 96 hour, primary screen for plastid delayed-death inhibitors. P. falciparum luciferase reporter growth, 96 h. Potency, µM (series often up to 28.7 µM), inactives show at the top dose activity change, negative = inhibition, hits mostly inhibitors. actives 6.9% (n = 320,000). AID 504834; note: % is set by controls: 0 for no effect and ±100 for the full control effect
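Erythrocytes infected with luciferase-expressing P. falciparum were dispensed at 2% hematocrit and 0.05% parasitemia (final), then incubated with compounds 96 hours at 37 C in 5% CO2. Luminescence after detection reagent addition reported growth.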
SARS PLpro yeast: inhibitors of SARS-CoV papain-like protease in yeast | AID 485353 | actives 0.19% (n = 330,000) | S. cerevisiae expressing SARS-CoV PLpro, growth rescue | Potency, µM (series often up to 32.9 µM), inactives show at the highest dose activity, positive = growth rescue, actives largely listed as activators; calls by dose curve; note: 0% is about no effect; nearly all actives have a fitted effect of over 55% in size
Pf growth 48h: P. falciparum growth inhibition at 48 hours (one generation). P. falciparum luciferase growth in erythrocytes, 48 h. Potency, µM (doses to about 28.7 µM), for the others: top-dose activity change, negative = inhibition, most hits filed as inhibitors. actives 5.9% (n = 310,000); note: % is set by controls: 0 for no effect and ±100 for the full control effect
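Erythrocytes infected with P. falciparum carrying an integrated firefly luciferase reporter (2% hematocrit, 0.1% parasitemia final) were exposed to compounds in RPMI 1640 with 0.5% Albumax at 37 C, 5% CO2. Growth inhibition was scored as reduced luminescence.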
NS1 function inh: influenza NS1 inhibition | AID 2326 | actives 0.4% (n = 270,000) | Potency, µM (top dose mostly 46.1 µM), for inactives: at the top dose activity, positive = more growth; calls by dose curve; note: actives are rising curves; nearly all actives have a fitted effect of over 50% in size
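Compounds were scored for reversing the slow growth caused by influenza A NS1 in S. cerevisiae, measured by optical density at 600 nm. Assay medium contained 2% galactose at pH 6.0; NS1-free yeast of the same strain were the positive control.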
Numbers without * were called inactive; ? = inconclusive; nt = no result shown; [ ] = remark or other dose. Most compounds without a hit are left out; they make up all but 10% or so of the library. Unless noted, calls come from the whole dose curve; as a rule, active = well fitted inhibition curve with a large enough effect; inconclusive = small, poorly fitted or top-dose-only effect, or another doubt; inactive = no such curve, though single readings can be large or run the other way. Potency is the fitted concentration of half-maximal effect.

SMILES | Pf growth 96h | SARS PLpro yeast | Pf growth 48h | NS1 function inh
Cn1c(SCC(=O)NCC2CCCO2)nnc1-c1ccc(Cl)cc1 (stereo not drawn) | 0.0% | -5.1% | 3.8% | nt
COC(=O)C1=CNC=C(C(=O)OC)C1c1cccc2ccccc12 | 6.1% | -1.1% | 11.7µM* | 0.2%
CCOc1ccc2ncc(S(=O)(=O)c3ccc(C)cc3)c(N3CCC4(CC3)OCCO4)c2c1 | 7.38µM* | -9.0% | 11.7µM* | 10.1%
C=CCn1cc(C(=O)c2cc(Br)ccc2O)cc(C#N)c1=O | ? | -0.9% | ? | -8.5%
CC1(C)COCN1S(=O)(=O)c1ccc(C(=O)Nc2nnc(-c3ccc(Cl)s3)o2)cc1 | -17.4% | 21.4% | 4.15µM* | -3.8%
CCOC(=O)c1c(C)[nH]c(C2=NNC(=Nc3cccc(Cl)c3)SC2)c1C | 2.08µM* | -39.9% | 2.08µM* | -2.5%
N#Cc1cc(C(=O)c2cc(Br)ccc2O)cn(C2CC2)c1=O | ? | 5.6% | ? | ?
CC(C)(C)OC(=O)NCCCC[C@@H](C(=O)NCCCCCCCCCCC(=O)N1CCN(C(=O)OC(C)(C)C)CC1)n1cc(CCCC(=O)O)nn1 | 5.86µM* | -0.5% | 7.38µM* | nt
COc1ccc(CNC(=O)C(=O)c2cn(CC(=O)N3CCOCC3)c3ccccc23)cc1 | -1.8% | -4.1% | 33.5% | -6.9%
CCOCCCNC(=O)c1cn(C)c2ccc(S(=O)(=O)N3CCCC3)cc2c1=O | 6.57µM* | 1.3% | -27.1% | 5.3%
CCOC(=O)Cc1cnc(NC(=O)Cn2nnc(-c3ccc(OCC)cc3)n2)s1 | 6.57µM* | 5.4% | 0.0% | -8.9%
O=C(O)CCN1C(=O)C2C3C=CC(C3)C2C1=O (stereo not drawn) | ? | -1.7% | -4.5% | 1.2%
Cc1ccc(Nc2cc(C)nc3nc(C)nn23)cc1 | 22.6% | ? | ? | ?
CCOC(=O)C1CCCN(C(=O)c2cc(CN3C(=O)c4ccccc4C3=O)ccc2OC)C1 (stereo not drawn) | 7.4% | -8.8% | ? | nt
COc1cc(S(=O)(=O)Nc2ccccc2N2CCCCC2)ccc1NC(C)=O | ? | 0.7% | -25.0% | nt
CCCCC1=CC2=CC(=O)C(C)(OC(=O)CC)C(=O)C2=CN1c1ccc(OC)cc1 (stereo not drawn) | 9.28µM* | -5.7% | 11.7µM* | 16.2%
Cc1cc(C)c(NC(=O)/C(=C/c2ccccc2)c2ccccc2)c(C)c1 | 14.2% | -39.3% | 4.15µM* | -16.4%
CCC(=O)N/C(=N/c1nc(C)cc(C)n1)Nc1ccccc1 | 11.0% | 2.7% | 11.1% | 2.7%
O=C(c1cccc(S(=O)(=O)Nc2ccccc2F)c1)N1CCN(c2ccccc2F)CC1 | 4.0% | 2.0% | 12.4% | 1.6%
Cc1ccccc1C(=N)c1ccccc1Cc1cccc2ccccc12 | nt | nt | nt | -10.6%
CCOc1ccccc1NC(=O)COc1coc(CN2CCCc3ccccc32)cc1=O | ? | -2.0% | 13.1µM* | nt
CC(C)C[C@H](NC(=O)c1[nH]cnc1C(=O)Nc1ccccc1)C(=O)OC(C)(C)C | ? | -10.6% | 13.1µM* | -2.4%
Cc1ccn2cc(-c3cccc(S(=O)(=O)N4CCCCC4)c3)nc2c1 | ? | 3.0% | -4.4% | -5.3%
CCC(CNC(=O)c1c(C)nn(-c2ccccc2)c1Cl)c1ccccc1 (stereo not drawn) | ? | 7.9% | ? | -6.5%
CCOC(=O)N1CCN(C(=O)c2ccc(Cn3c(=S)[nH]c4ccc(Br)cc4c3=O)cc2)CC1 | 3.7µM* | 1.0% | 11.7µM* | 12.2%
SMILES | Pf growth 96h | SARS PLpro yeast | Pf growth 48h | NS1 function inh
CN1CCC(N(C)C(=O)/C=C/c2cn(-c3ccccc3)nc2-c2cccs2)CC1 | ? | 2.8% | 5.86µM* | nt
CCCN1C(=O)N(c2cccc(C)c2)C(C)(O)CC1(C)C (stereo not drawn) | ? | -1.1% | -41.8% | -0.4%
CN(CC(=O)Nc1ccc(Cl)c(C(F)(F)F)c1)C(=O)CCNC(=O)c1ccco1 | -25.1% | 2.4% | 10.4µM* | nt
Cc1cc(C)c2ccc3c(C)c(C)nc3c2[nH]1 | -53.9% | -0.9% | 3.7µM* | nt
CC(=O)N1CCc2cc(Br)cc(S(=O)(=O)N3CCCCCC3)c21 | 0.0% | -19.7% | 3.29µM* | -22.1%
CCc1ccc(NC(=O)C(=O)NCCN2CCN(Cc3ccc([N+](=O)[O-])cc3)CC2)cc1 | 45.2% | 20.9% | 25.6% | -3.3%
Cc1ccc(NC(=O)c2ccc(N3CCCC3=O)cc2)cc1S(=O)(=O)N1CCCCC1 | 0.37µM* | -0.4% | ? | nt
CCOC(=O)N1CCN(C(=O)COC(=O)CNC(=O)c2ccc(OCC)c(OCC)c2)CC1 | 2.8% | -1.4% | -17.1% | nt
COc1ccc(CCNC(=S)c2ccccc2)cc1OC | 5.22µM* | -0.3% | 4.65µM* | -5.4%

From PubChem
